Source: PubChem BioAssay (NCATS)
“And” between values parts separate entries of the source, which are not always exact repeats. Equal values may be shown once. Records with an inconclusive call do not appear. The source made the active and inactive calls. Unless noted, the call rests on the fitted dose curve; in most records, active means well fitted curve in the direction sought with a large enough effect; inconclusive means small, poorly fitted or top-dose-only effect, or another doubt; inactive means no such curve, though single readings can be large; an effect the other way counts as inactive or inconclusive.

What was measured:
[1] = Cellular Toxicity (caspase-3) SHSY5Y (AID 657);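 further: cells exposed to compound for 16 hours at 37 °C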; further: potency means the concentration at half of the fitted maximal effect
How it was run: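 qHTS, SH-SY5Y, 1500 cells/well, 5 h pre-incubation 37 °C; compound 16 h 37 °C; Caspase-Glo 3/7 1 h RT; luminescence. Norm.: DMSO = 0, 10 uM staurosporine = 100%. Hill fit → AC50.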

[2] = Cellular Toxicity (caspase-3) BJ (AID 658); details: Potency: caspase-3 activation; further: potency means the concentration at half of the fitted maximal effect;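 on caspase-3 activation: cells exposed to compound for 16 hours; 0% = DMSO basal and 100% = 10 µM staurosporine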
How it was run: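 qHTS, BJ fibroblasts, 1000 cells/well; 5 hr preincubation, 16 hr compound, 37 °C; Caspase-Glo 3/7 reagent, 1 hr RT; luminescence. DMSO = 0%, 10 uM staurosporine = 100%. Hill-equation AC50.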

[3] = Cellular Toxicity (caspase-3) MRC-5 (AID 659); details: Potency: caspase-3 activation; further: potency means the concentration at half of the fitted maximal effect;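 on caspase-3 activation: 0% = DMSO basal and 100% = 10 µM staurosporine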
How it was run: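 MRC-5 fibroblasts, 1500/well; 16 h cpd, 37 °C; Caspase-Glo 3/7, 1 h RT; lumi read. Norm: DMSO = 0%, 10 uM staurosporine = 100%. Hill-fit AC50 from qHTS conc-response.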

[4] = Cellular Toxicity (caspase-3) Mesangial (AID 660); details: Potency: caspase-3 activation;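 further: combined caspase 3 and 7 activity read by Caspase-Glo luminescence; cells exposed to compound for 16 h before the caspase read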; further: potency means the concentration at half of the fitted maximal effect
How it was run: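 Luminescent Caspase-Glo 3/7 readout (aminoluciferin substrate cleavage, 20 min RT) after 16 h compound exposure at 37 °C of normal human mesangial cells. Signal increase normalized between DMSO basal and 100 uM tamoxifen; Hill-equation AC50.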

[5] = Cellular Toxicity (caspase-3) SK-N-SH (AID 661);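 further: cells exposed to compound for 16 hours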; further: potency means the concentration at half of the fitted maximal effect;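 on caspase-3 activation: 0% = DMSO basal and 100% = 10 µM staurosporine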
How it was run: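 Luminescent Caspase-Glo 3/7 read-out after 16 hr compound exposure of SK-N-SH neuroblastoma cells at 37 °C. Signal increase normalized to DMSO (basal) and 10 uM staurosporine (100%); AC50 from Hill equation fits of qHTS concentration-response data.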

[6] = Cellular Toxicity (caspase-3) H-4-II-E (AID 663); details: H-4-II-E rat hepatoma, scaled: DMSO 0%, 100 µM tamoxifen 100%; at 92.2 µM (top of the series);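 further: cells exposed to compound for 16 hr before readout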
How it was run: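 H-4-II-E rat hepatoma, 1500 cells/well, 5 hr settle at 37 °C; compound 16 hr, 37 °C, complete medium; Caspase-Glo 3/7, 20 min RT; luminescence. DMSO = 0%, 100 uM tamoxifen = 100%; Hill-equation AC50.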

[7] = Cellular Toxicity (caspase-3) Hek293 (AID 664); details: HEK293 caspase-3 activation, DMSO = 0%, 100 µM tamoxifen = 100%; at 92.2 µM (top of the series);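 further: cells exposed to compound for 16 h at 37 °C before readout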
How it was run: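 Luminescent Caspase-Glo 3/7 readout (aminoluciferin release) in HEK293 cells after 16 h compound treatment, 37 °C. Normalization: DMSO = basal, 100 uM tamoxifen = 100% stimulation. Concentration-response fitted with standard Hill equation for AC50.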

[8] = Cellular Toxicity (caspase-3) N2a (AID 665);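 further: compound exposure lasted 16 h at 37 °C before readout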
How it was run: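 Luminescent Caspase-Glo 3/7 readout in N2a mouse neuroblastoma cells after 16 h compound exposure at 37 °C. Signal scaled to DMSO (basal) and 10 uM staurosporine (100%). Concentration-response fitted with Hill equation for AC50.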

[9] = Cellular Toxicity (caspase-3) Renal Proximal Tubule (AID 667); details: Potency: caspase-3 activation;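 further: cells exposed to compound for 16 hours at 37 °C before detection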; further: potency means the concentration at half of the fitted maximal effect;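 on caspase-3 activation: 0% = DMSO basal and 100% = 10 µM staurosporine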
How it was run: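 AC50 derived by standard Hill fit of concentration-response data, normalized between DMSO basal and 10 uM staurosporine as 100% stimulation. Cells: primary rat kidney proximal tubule, 16 h treatment at 37 °C.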

[10] = Confirmation and Secondary Assay for Modulators of Hemoglobin Beta Chain Splicing at IVS2 654 locus (AID 910);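 further: HeLa cells stably carrying EGFP split by mutant beta-globin IVS2-654 intron; % of control where 0% means no effect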
How it was run: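 HeLa cells stably expressing EGFP interrupted by β-globin IVS2-654 intron, seeded overnight in Opti-MEM/2% FCS, then treated 2 days at 37 °C. Restored splicing read as total peak GFP intensity per well by laser scanning cytometry (488 nm excitation, 500–520 nm emission); 500 nM antisense PNA as control.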

[11] = Cell Viability - LYMP2-001 (AID 921);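 further: cells exposed to compound for 24 h at 37 °C; nearly all actives have a fitted effect of over 70% in size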; further: potency means the concentration at half of the fitted maximal effect
How it was run: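 Steps: seed 2500 lymphoblastoid cells/well; 5 hr, 37 C; add compound; 24 hr, 37 C; CellTiter-Glo reagent, 30 min room temperature; read luminescence. Concentration-response modeled by Hill equation for AC50.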

[12] = Confirmation and Secondary Assay for Modulators of Hemoglobin Beta Chain Splicing at IVS2 705 locus (AID 930);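 further: HeLa cells stably expressing the EGFP-705 splicing reporter; GFP fluorescence per well restored by corrected splicing of the IVS2-705 intron in EGFP; % of control where 0% means no effect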
How it was run: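 First, HeLa EGFP-705 cells are seeded at 500/well in Optimem with 2% FCS and left overnight. Next, compound or DMSO is added for 2 days. Finally wells are laser-scanned and total peak GFP intensity scored.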

[13] = target: Cytochrome P450 2C9 (Homo sapiens) (UniProt P11712); assay: qHTS Assay for Inhibitors and Substrates of Cytochrome P450 2C9 (AID 883); further: on the % scale 0 is the no-effect control and ±100 the full control effect; nearly all actives have a fitted effect of over 60% in size
Sequence of Cytochrome P450 2C9 (Homo sapiens) (P11712 whole entry, looked up): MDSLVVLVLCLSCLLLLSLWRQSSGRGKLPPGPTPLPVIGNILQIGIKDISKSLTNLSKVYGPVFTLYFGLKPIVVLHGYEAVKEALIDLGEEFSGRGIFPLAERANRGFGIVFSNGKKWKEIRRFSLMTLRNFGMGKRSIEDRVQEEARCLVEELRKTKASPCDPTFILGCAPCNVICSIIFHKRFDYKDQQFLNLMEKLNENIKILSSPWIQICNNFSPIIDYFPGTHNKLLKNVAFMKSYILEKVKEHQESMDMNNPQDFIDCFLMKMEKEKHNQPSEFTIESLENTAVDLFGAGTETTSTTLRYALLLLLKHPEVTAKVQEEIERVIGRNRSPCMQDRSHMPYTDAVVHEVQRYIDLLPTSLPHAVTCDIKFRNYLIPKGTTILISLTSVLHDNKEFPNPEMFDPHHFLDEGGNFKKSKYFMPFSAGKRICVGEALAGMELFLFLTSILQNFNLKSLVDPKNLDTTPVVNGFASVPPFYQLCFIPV
How it was run: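 Human CYP2C9 (10nM) with Luciferin-H at 100uM (its KM) in 25mM KPO4; compound preincubated 10 min at 37C, then NADPH regeneration for 60 min at 37C. Luciferin read by luminescence after detection reagent; normalized to 57uM sulphaphenazole as full inhibition.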

[14] = target: Cytochrome P450 3A4 (Homo sapiens) (UniProt P08684); assay: qHTS Assay for Activators of Cytochrome P450 3A4 (AID 885); further: nearly all actives have a fitted effect of over 65% in size
Sequence of Cytochrome P450 3A4 (Homo sapiens) (P08684 whole entry, looked up): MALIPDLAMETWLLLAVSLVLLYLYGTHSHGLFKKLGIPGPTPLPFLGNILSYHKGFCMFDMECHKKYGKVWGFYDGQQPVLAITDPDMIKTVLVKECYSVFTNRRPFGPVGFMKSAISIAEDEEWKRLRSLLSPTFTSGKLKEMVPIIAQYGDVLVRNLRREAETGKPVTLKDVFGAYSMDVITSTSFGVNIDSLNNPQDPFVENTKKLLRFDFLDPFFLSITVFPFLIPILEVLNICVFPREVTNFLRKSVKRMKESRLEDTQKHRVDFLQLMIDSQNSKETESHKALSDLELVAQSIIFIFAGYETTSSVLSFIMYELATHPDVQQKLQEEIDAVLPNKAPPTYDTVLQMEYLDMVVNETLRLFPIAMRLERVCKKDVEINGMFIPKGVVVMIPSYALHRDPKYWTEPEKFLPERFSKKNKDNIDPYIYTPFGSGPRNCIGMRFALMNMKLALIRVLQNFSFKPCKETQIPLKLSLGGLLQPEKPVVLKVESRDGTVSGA
How it was run: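 Luminescent readout of luciferin formed from 25 uM Luciferin-PPXE (KM level) by 20 nM CYP3A4 in 200 mM KPO4, with 60 min NADPH-driven reaction at room temperature after 10 min compound exposure. Ketoconazole (57 uM) defined 100% inhibition.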

[15] = target: Guanine nucleotide-binding protein G(i) subunit alpha-1 (Homo sapiens) (UniProt P63096); assay: qHTS Assay for Inhibitors of RGS12 GoLoco Motif Activity (Green Fluorophore) (AID 879);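 further: 0% = labeled peptide with Gαi1 and full inhibition = labeled peptide alone without protein; negative values mean loss of peptide binding seen as reduced polarization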
Sequence of Guanine nucleotide-binding protein G(i) subunit alpha-1 (Homo sapiens) (P63096 whole entry, looked up): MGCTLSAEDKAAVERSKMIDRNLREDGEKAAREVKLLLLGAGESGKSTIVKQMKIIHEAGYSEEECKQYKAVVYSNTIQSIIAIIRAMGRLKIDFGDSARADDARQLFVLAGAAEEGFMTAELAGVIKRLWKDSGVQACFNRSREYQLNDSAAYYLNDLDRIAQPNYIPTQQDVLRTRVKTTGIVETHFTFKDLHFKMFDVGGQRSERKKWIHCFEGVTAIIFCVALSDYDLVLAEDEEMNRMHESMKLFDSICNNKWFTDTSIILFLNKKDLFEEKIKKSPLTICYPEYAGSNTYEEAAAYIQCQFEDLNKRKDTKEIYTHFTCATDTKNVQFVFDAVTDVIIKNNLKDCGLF
How it was run: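 A drop in FITC polarization marked displacement of the FITC-tagged RGS12 GoLoco peptide (10 nM) from Gαi1 (50 nM). Compounds were incubated 10 min at room temperature in Tris pH 7.5 buffer containing 150 mM NaCl, 0.1 mM GDP and 0.05% NP40; unlabeled peptide titration served as control.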

[16] = qHTS Assay for Identification of Small Molecule Antagonists for NFkB Signaling Pathway (AID 895; active means well fitted inhibition curve with a large enough effect in the signal ratio, with a control signal flat, not every such curve was filed as active; the % refers to the signal ratio; further: potency means the concentration at half of the fitted maximal effect)
How it was run: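 ME-180 NFkB-bla cells (beta-lactamase under NFkB response element), plated overnight, treated with compound then 10 pM TNF alpha (about EC50) for 5 hrs at 37 C. LiveBLAzer FRET read at 460/530 nm emission, 405 nm excitation.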

[17] = qHTS Assay for Identification of Small Molecule Agonists for Thrombopoietin (TPO) Signaling Pathway (AID 917); further: on the % scale 0 is the no-effect control and ±100 the full control effect
How it was run: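 Cell-based luciferase reporter screen. Mouse Ba/F3 line stably expressing human TPO receptor; IL-3 removed overnight before plating. Co-treatment with compound and EC50 TPO (26 pM), 24 hrs at 37 C, then luminescence.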

[18] = qHTS Assay for Identification of Small Molecule Agonists for Hypoxia Response Element Signaling Pathway (AID 914; active means well fitted activation curve with a large enough effect in the signal ratio, with a control signal flat, not every such curve was filed as active; the % refers to the signal ratio; further: % of control where 0% means no effect); details: ME-180 (cervical carcinoma) HRE-bla reporter, beta-lactamase ratio, CoCl2, 17 h; stronger effect = higher value
How it was run: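 Positive modulation of EC50 CoCl2-induced hypoxia response element signaling is measured in ME-180 cells with a beta-lactamase reporter. Compounds are titrated, incubation runs 17 hours, and %Activity derives from the blue/green ratio.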

Cc1nnc(NS(=O)(=O)c2ccc(N)cc2)s1
inactive: Potency [1] | Potency [2] | Potency [3] | Potency [4] | Potency [5] | caspase-3 activation [6] -0.129% | caspase-3 activation [7] -0.508% | outcome [8] | Potency [9] | Potency [10] | Potency [11] | Potency [12]

COC(=O)Nc1nc2ccc(C(=O)c3ccccc3)cc2[nH]1
inactive: outcome [13] | Potency [10] | Potency [12]

Cc1cccc(N(C)C(=S)Oc2ccc3ccccc3c2)c1
inactive: outcome [14] | Potency [10] | Potency [12]

OCc1ccc(-c2nn(Cc3ccccc3)c3ccccc23)o1
inactive: outcome [15] | outcome [14] | outcome [17]
active: Potency [16] 8.91 µM

CC(=O)[C@H]1CC[C@H]2[C@@H]3CCC4=CC(=O)CC[C@]4(C)[C@H]3CC[C@]12C
inactive: Potency [1] | Potency [2] | Potency [3] | Potency [4] | Potency [5] | caspase-3 activation [6] 12.7% and 23% | outcome [8] | Potency [9] | outcome [15] | Potency [11]
active: caspase-3 activation [7] 154%

CCn1cc(C(=O)O)c(=O)c2cc(F)c(N3CCNCC3)nc21
inactive: outcome [13] | Potency [10] | Potency [12]

Cc1noc(NS(=O)(=O)c2ccc(N)cc2)c1C
inactive: Potency [1] | Potency [2] | Potency [3] | Potency [4] | Potency [5] | caspase-3 activation [6] 0.00688% | caspase-3 activation [7] -1.11% | outcome [8] | Potency [9] | outcome [13] | Potency [10] | activation [18] -20.7% and -0.198% | Potency [11] | Potency [12]

N=C(N)c1ccc(OCCCCCOc2ccc(C(=N)N)cc2)cc1
inactive: Potency [1] | Potency [2] | Potency [3] | Potency [4] | Potency [5] | caspase-3 activation [6] 1.46% | caspase-3 activation [7] 3% | outcome [8] | Potency [9] | Potency [10] | activation [18] 3.68% | Potency [12]

CN(C)c1ccc(C(=C2C=CC(=[N+](C)C)C=C2)c2ccc(N(C)C)cc2)cc1
inactive: outcome [14] | Potency [10] | Potency [12]
active: Potency [1] 3.16 µM | Potency [2] 15.8 µM | Potency [3] 6.31 µM | Potency [4] 31.6 µM | Potency [5] 10 µM | caspase-3 activation [6] 85.6% | Potency [9] 31.6 µM | Potency [11] 1.26 µM
